These results are taken from PubChem BioAssay.

Assay [1] in a line: compound effects on lung adenocarcinoma cell viability – A549, calcein-AM fluorescence, 48 h, basal, profiling panel (AID 1162). Also: test concentration not given here. The note with it: higher = more signal.
Assay [2] in a line: compound effects on differentiated 3T3-L1 adipocyte viability – cell-based, 3T3-L1 adipocytes, calcein-AM fluorescence, 48 h, basal, profiling panel (AID 1163). Also: test concentration not given here. The note with it: 3T3-L1 adipocytes viability, higher = more signal.
The nature of assay [3]: compound effects on hepatocellular carcinoma cell viability – HepG2, calcein-AM fluorescence, 48 h, basal, profiling panel (AID 1164). Also: test concentration not given here. Particulars: higher = more signal.
A short description of assay [4]: compound effects on multiple myeloma cell viability – MM1S, calcein-AM fluorescence, 48 h, basal, profiling panel (AID 1165).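 Also: viability of MM1S multiple myeloma cells under basal unstimulated conditions; test concentration not given here.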 Particulars: higher = more signal.
The nature of assay [5]: calcein-AM signal in unstimulated myeloma cells – cell-based, calcein-AM fluorescence, 48 h, PK04 Diversity Set, profiling panel (AID 1166).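 Also: cells grown under basal conditions without added stimulus; test concentration not given here.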 Particulars: RPMI8226 myeloma viability, higher = more signal.
The nature of assay [6]: JC-1 mitochondrial signal, unstimulated HepG2 cells – cell-based, JC-1 fluorescence, 24 h, 100 nL compound, profiling panel (AID 1167). Also: test concentration not given here. The note with it: HepG2 mitochondrial potential, higher = more signal.
The nature of assay [7]: JC-1 mitochondrial signal, unstimulated adipocytes – cell-based, JC-1 fluorescence, 3T3-L1 adipocytes, 24 h, 100 nL compound, profiling panel (AID 1168). Also: test concentration not given here. Particulars: JC-1 mitochondrial fluorescence, higher = more signal, called active from +8 up or from −8 down.
Assay [8] is described as follows: JC-1 mitochondrial signal, unstimulated myeloma cells – cell-based, JC-1 fluorescence, RPMI8226, 24 h, 100 nL compound, profiling panel (AID 1169). Also: test concentration not given here. The note with it: JC-1 mitochondrial potential fluorescence, higher = more signal.
Assay [9] in a line: JC-1 mitochondrial signal, unstimulated MM1S myeloma – cell-based, JC-1 fluorescence, 24 h, 100 nL compound, profiling panel (AID 1170). Also: test concentration not given here. The note with it: MM1S mitochondrial potential, higher = more signal.
Assay [10] can be described thus: resazurin metabolic signal in A549 cells – cell-based, resazurin fluorescence, 24 h, PK04 Diversity Set, profiling panel (AID 1171). Also: test concentration not given here. Particulars: A549 viability, higher = more signal, called active from +8 up or from −8 down. Background: Alamar Blue is a resazurin reagent that responds to reducing activity.
Assay [11] is described as follows: resazurin metabolic signal in HepG2 cells – cell-based, resazurin fluorescence, 24 h, PK04 Diversity Set, profiling panel (AID 1172). Also: test concentration not given here. Particulars: HepG2 viability, higher = more signal.
Assay [12] in a line: budding yeast growth changes without added modifier – OD600, strain BY4716, 24 h, basal condition, primary screen (AID 1173). The note with it: S. cerevisiae BY4716 growth, OD600, 24 h; higher = more signal, called active from +8 up or from −8 down.
Assay [13] can be described thus: viability profiling in MM1S myeloma cells – cell-based, resazurin fluorescence, basal, 24 h, PK04 Diversity Set, profiling panel (AID 1174). Also: test concentration not given here. The note with it: higher = more signal, called active from +8 up or from −8 down.
The target in assay [14] is Dihydroorotate dehydrogenase (quinone), mitochondrial (Plasmodium falciparum (isolate 3D7)) (UniProt Q08210). In words: inhibition of P. falciparum DHODH – biochemical, C-terminal His tag, absorbance 600 nm, primary screen (AID 1175).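 Also: recombinant parasite enzyme with a five histidine tag at its C terminus; test concentration not given here.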 The note with it: PfDHODH enzyme, DCIP absorbance 600 nm; higher = more signal, called active from +8 up or from −8 down.
Sequence of Dihydroorotate dehydrogenase (quinone), mitochondrial (Plasmodium falciparum (isolate 3D7)) (Q08210 whole entry, looked up): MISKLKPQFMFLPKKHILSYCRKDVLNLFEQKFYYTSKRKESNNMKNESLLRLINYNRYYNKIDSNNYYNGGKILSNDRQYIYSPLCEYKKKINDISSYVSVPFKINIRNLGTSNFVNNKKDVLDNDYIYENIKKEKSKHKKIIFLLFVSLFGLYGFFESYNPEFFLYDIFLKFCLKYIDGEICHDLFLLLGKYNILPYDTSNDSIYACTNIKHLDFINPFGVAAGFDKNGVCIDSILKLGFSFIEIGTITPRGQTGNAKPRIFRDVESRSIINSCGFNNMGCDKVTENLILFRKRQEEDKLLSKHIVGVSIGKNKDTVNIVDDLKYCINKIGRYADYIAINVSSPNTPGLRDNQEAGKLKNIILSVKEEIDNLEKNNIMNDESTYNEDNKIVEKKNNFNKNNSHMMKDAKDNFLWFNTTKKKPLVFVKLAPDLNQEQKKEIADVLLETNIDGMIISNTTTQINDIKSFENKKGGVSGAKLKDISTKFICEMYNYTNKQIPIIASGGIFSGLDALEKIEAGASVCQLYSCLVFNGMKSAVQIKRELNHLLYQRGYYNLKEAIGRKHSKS
A short description of assay [15]: inhibition of PAO1 biofilm formation – strain PAO1, LB-PBS medium, absorbance 600 nm, primary screen (AID 1176). Also: test concentration not given here. The note with it: P. aeruginosa PAO1 growth/biofilm, A600, 12 h; higher = more signal.
Assay [16] in a line: growth modulation of vineyard yeast isolate – strain RM11-1a, OD600, basal, 24 h, primary screen (AID 1177).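 Also: cultures grown under basal conditions with no added stressor; test concentration not given here.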 Particulars: S. cerevisiae RM11-1a growth, OD600, 24 h; higher = more signal, called active from +8 up or from −8 down.
The nature of assay [17]: growth of efflux-deficient E. coli DRC39 – strain DRC39, OD650, 24 h, E. coli filamentation inducers, primary screen (AID 1178).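 Also: growth measured as culture turbidity by optical density at 650 nm; test concentration not given here.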 The note with it: E. coli DRC39 acrAB, higher = more signal, called active from +8 up or from −8 down.
Assay [18] in a line: growth of efflux-deficient E. coli DRC39 – strain DRC39, OD650, 48 h, E. coli filamentation inducers, primary screen (AID 1179).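 Also: screen aims at cell division blockers that make cells filament.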 The note with it: E. coli DRC39 delta-acrAB growth, higher = more signal, called active from +8 up or from −8 down.
Assay [19] can be described thus: viability profiling in RPMI8226 myeloma cells – cell-based, resazurin fluorescence, basal, 24 h, PK04 Diversity Set, profiling panel (AID 1180).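 Also: RPMI8826 multiple myeloma cell line at 5000 cells per well; test concentration not given here.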 The note with it: higher = more signal.
The target of assay [20] is E3 ubiquitin-protein ligase XIAP (Homo sapiens) (UniProt P98170). In words: small molecules binding XIAP protein – biophysical, small-molecule microarray, fluorescence 635 nm, primary screen (AID 1181).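 Also: score merges 667 nm emission and signal to noise over triplicate slides.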 Particulars: higher = more signal.
Sequence of E3 ubiquitin-protein ligase XIAP (Homo sapiens) (P98170 whole entry, looked up): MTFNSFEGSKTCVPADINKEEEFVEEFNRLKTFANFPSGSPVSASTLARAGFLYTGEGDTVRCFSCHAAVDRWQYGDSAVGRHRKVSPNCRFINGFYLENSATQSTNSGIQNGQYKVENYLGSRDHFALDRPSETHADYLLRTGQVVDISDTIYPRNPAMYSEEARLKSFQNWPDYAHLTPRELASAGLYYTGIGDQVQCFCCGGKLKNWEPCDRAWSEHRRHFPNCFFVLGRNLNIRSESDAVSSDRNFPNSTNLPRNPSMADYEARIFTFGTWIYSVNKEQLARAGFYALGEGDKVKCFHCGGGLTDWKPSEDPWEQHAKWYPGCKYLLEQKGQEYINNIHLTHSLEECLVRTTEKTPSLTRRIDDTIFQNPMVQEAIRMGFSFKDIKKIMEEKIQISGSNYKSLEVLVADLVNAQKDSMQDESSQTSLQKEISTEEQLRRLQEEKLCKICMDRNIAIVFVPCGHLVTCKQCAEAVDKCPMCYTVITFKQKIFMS

The source made the active and inactive calls. Unless noted, no rule for the calls is given here.

As to `CCN1C(=O)[C@H]2[C@H]3[C@H](O)[C@H](O)CC(=NOCC=C(C)CCC=C(C)C)[C@@H]3CC[C@H]2C1=O`, the z-score in assay [1] is -0.0234; in assay [2] it was 0.28; in assay [3] it was -0.196; in assay [4], -0.701; in assay [5], 0.203; in assay [6] it was -0.731. Further, the z-score in [7] was -1.56 (inactive); in assay [8], -0.321; in assay [9] it was 0.355; in [10] it was 0.298 (inactive); in assay [11], -0.623; in assay [12] it was -6.59 (inactive). Moreover, the z-score in assay [13] was -0.719 (inactive); in assay [15], -0.446 (inactive); in assay [16], -0.29 (inactive); in assay [17] it was 0.42 (inactive); in assay [18], -0.731 (inactive); in assay [19], -0.517. The figures for the composite z-score in assay [14] and in [20] were -1.16 (inactive) and 0.155, respectively.

In the case of `C[C@@H](c1ccccc1)N1C(=O)[C@H]2[C@H]3[C@H](O)[C@H](O)CC(=NNC(=O)OCc4ccccc4)[C@@H]3CC[C@H]2C1=O`, the z-score was -0.18 in [1]; -0.506 in [2]; -0.468 in assay [3]; 0.399 in [4]; -0.253 in assay [5]; -0.604 in [6]. The z-score in assay [7] is -0.762 (inactive); in [8], 0.102; in [9], -0.998; in [10], -0.427 (inactive); in assay [11], -0.289; in assay [12], 0.862 (inactive). Besides, the z-score in assay [13] was -0.465 (inactive); in assay [15], -0.155 (inactive); in assay [16] it was -0.396 (inactive); in assay [17] it was 0.288 (inactive); in assay [18], 0.476 (inactive); in [19], -0.158. For the same molecule, the composite z-score is -0.594 (inactive) in [14] and -0.0749 in [20].

For the molecule `CC(C)=NO[C@H](C)c1cn([C@@H]2COC[C@H]2O)nn1`, the z-score in [1] was 0.874; in [2], -0.573; in [3], 0.818; in assay [4], 0.0495; in [5] it was -0.275; in assay [6], 1.01. In addition, the z-score in assay [7] is 0.0682 (inactive); in assay [8], 0.183; in [9], -0.593; in assay [10], -0.483 (inactive); in assay [11] it was -1.51; in assay [12], -0.0346 (inactive). Moreover, the z-score in assay [13] was -0.508 (inactive); in assay [15], 0.101 (inactive); in assay [16] it was -0.683 (inactive); in assay [17], 0.504 (inactive); in [18] it was 0.82 (inactive); in assay [19], -0.469. The composite z-score in assay [14] was 0.0741 (inactive); in [20] it was -0.152.

On to `CC(=O)OC[C@H]1O[C@@H](ON=C(C)CCN2CCCCc3nc(C)c(C)cc32)[C@H](OC(C)=O)[C@@H](OC(C)=O)[C@@H]1OC(C)=O`, for which the z-score in [1] is -1.33; in [2] it was 1.58; in assay [3], -0.716; in assay [4], 0.224; in [5] it was -2.19; in assay [6], 0.203. Moreover, the z-score is 0.327 (inactive) in assay [7]; -0.832 in assay [8]; -0.411 in assay [9]; -0.101 (inactive) in [10]; -0.077 in assay [11]; -0.436 (inactive) in assay [12]. In addition, the z-score in [13] was 0.382 (inactive); in assay [15], -0.679 (inactive); in assay [16], -1.15 (inactive); in assay [17], -1.24 (inactive); in assay [18] it was -0.816 (inactive); in assay [19], -0.0356. Besides, the values for the composite z-score in assay [14] and in assay [20] were -2.52 (inactive) and 0.0899, respectively.

In the case of `CC(C)CON=C1C[C@@H](O)[C@@H](O)[C@@H]2[C@@H]3C(=O)N([C@@H](C)c4ccccc4)C(=O)[C@@H]3CC[C@@H]12`, the z-score in [1] was -0.398; in assay [2] it was -0.63; in assay [3], -0.829; in assay [4], -0.79; in [5], 0.336; in assay [6], -0.889. Besides, the z-score in assay [7] is -0.72 (inactive); in assay [8], 0.638; in [9], -0.389; in [10], 0.0092 (inactive); in [11] it was -0.161; in assay [12] it was 0.221 (inactive). Also, the z-score was -0.827 (inactive) in [13]; 1.6 (inactive) in [15]; -0.251 (inactive) in [16]; -0.286 (inactive) in assay [17]; -0.112 (inactive) in assay [18]; -0.534 in [19]. In addition, the composite z-score was 0.291 (inactive) in [14] and 0.209 in assay [20].

Turning to `CC1(C)O[C@H]2O[C@H]([C@H](O)CON=C3[C@H]4CCn5c(=O)n(-c6ccccc6)c(=O)n5[C@H]4[C@H](O)[C@@H]4O[C@H]34)[C@H](O)[C@H]2O1`, the z-score in assay [1] was -0.359; in [2], 0.104; in [3], -0.0631; in [4], 0.112; in assay [5] it was 0.279; in [6], -0.494. Also, the z-score was -1.12 (inactive) in assay [7]; 0.438 in [8]; 0.223 in assay [9]; 0.065 (inactive) in assay [10]; -0.294 in assay [11]; -0.139 (inactive) in [12]. Further, the z-score in [13] was 0.159 (inactive); in assay [15] it was 0.593 (inactive); in [16], -0.894 (inactive); in assay [17] it was 0.483 (inactive); in assay [18], -0.516 (inactive); in [19] it was 0.343. Besides, the composite z-score in assay [14] was -0.327 (inactive); in [20], -0.0767.

For the molecule `COC(=O)[C@H](C)NC(=O)CCC1CC(OC(=O)NCc2cccc3ccccc23)CC2(CCCC(COC(=O)NCCCN3CCCC3=O)O2)O1` (stereo not given in full), the z-score in assay [1] was 0.278; in assay [2], -0.172; in assay [3], 0.488; in assay [4] it was 0.145; in assay [5], -0.0813; in [6], 0.24. The z-score in [7] is 0.338 (inactive); in assay [8], -0.344; in assay [9] it was -0.394; in assay [10], 0.44 (inactive); in assay [11], 0.607; in assay [12] it was -0.0554 (inactive). Besides, the z-score was 0.478 (inactive) in assay [13]; 0.286 (inactive) in [15]; 0.0627 (inactive) in assay [16]; 0.992 (inactive) in assay [17]; -1.34 (inactive) in assay [18]; -0.0303 in [19]. Moreover, the figures for the composite z-score in assay [14] and in [20] were -0.104 (inactive) and -0.273, respectively.

Turning to `C[C@]12CCC3c4ccc(OCC5CO5)cc4CCC3C1CC[C@@H]2O` (stereo not given in full), the z-score is 0.45 in assay [1]; 0.277 in assay [2]; 0.266 in assay [3]; -2.59 in [4]; -1.06 in assay [5]; 1.15 in assay [6]. For the same molecule, the z-score in assay [7] is 0.121 (inactive); in assay [8], 0.0313; in assay [9], -0.046; in assay [10], 2.25 (inactive); in assay [11], 0.689; in assay [12], -3.59 (inactive). Moreover, the z-score in assay [13] was 0.383 (inactive); in [15], 0.52 (inactive); in assay [16], 1.27 (inactive); in assay [17] it was -0.424 (inactive); in assay [18], -0.431 (inactive); in assay [19] it was 1.68. The composite z-score is -0.187 (inactive) in [14] and -0.148 in assay [20].

As for `CCOC(=O)[C@H](Cc1ccccc1)NC(=O)CCC1CC(OC(=O)NCc2cccc3ccccc23)CC2(CCCC(COC(=O)NCCc3ccc(Cl)cc3)O2)O1` (stereo not given in full), the z-score is 0.893 in [1]; 0.595 in assay [2]; -0.397 in assay [3]; 0.248 in assay [4]; 0.859 in assay [5]; -0.114 in assay [6]. Besides, the z-score in assay [7] is 0.237 (inactive); in assay [8], -0.185; in assay [9], -0.401; in [10] it was 0.895 (inactive); in [11] it was 0.723; in [12] it was -1.24 (inactive). The z-score in assay [13] was 0.768 (inactive); in assay [15] it was 0.32 (inactive); in assay [16] it was -0.424 (inactive); in [17], -0.178 (inactive); in [18] it was -0.907 (inactive); in assay [19], 1.45. Also, the composite z-score is -0.617 (inactive) in assay [14] and 0.165 in assay [20].
